IDE exosite FP = exo-site inhibitors of human insulin-degrading enzyme; P14735; AID 1259349; 17,000 tested, 6.3% active; purified IDE, FL-6b probe fluorescence polarization; stronger effect = lower value; z-score at 20 µM;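 active = z-score of -3 or lower, meaning strong loss of probe binding signal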;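 also: His-tagged human IDE residues 42-1019 made in E. coli with 30 nM FL-6b probe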
Of the large screens only hits and unclear results are named; the others gave an inactive call; ! = not active in a repeat. Only a selection was taken, and hits are over-represented in it overall.

CC(C)NC(=O)N1CCCCN2[C@H](C1)[C@H](c1ccc(C#C[C@H](C)O)cc1)[C@@H]2CO	none
O=C(Cc1cccnc1)N1CC(=O)N2[C@H](CO)[C@@H](c3ccc(/C=C/c4ccccc4)cc3)[C@@H]2C1	none
O=C(c1ccc2c(c1)OCO2)N1CC(=O)N2[C@H](CO)[C@H](c3ccc(-c4ccccc4)cc3)[C@@H]2C1	none
CCc1sc(N2[C@H](C#N)[C@H](c3ccccc3-c3ccc(F)cc3)[C@H]2CO)nc1C	none
CN1C(=O)c2cc(NC(=O)c3cscn3)ccc2OC[C@@H]2O[C@@H](CC(=O)NCc3ccc(Cl)c(Cl)c3)CC[C@H]21	none
COc1cccc(C#Cc2ccc([C@@H]3[C@H](CO)N4C(=O)CN(C(=O)Cc5cccnc5)C[C@@H]34)cc2)c1	IDE exosite FP -4.1
O=C(NC1CCCCC1)N1C[C@@H]2N[C@H](C1)C2c1ccc(-c2ccc(F)cc2)cc1 (stereo not given in full)	none
Cc1ccccc1-c1ccc(C2[C@@H]3CN(C(=O)Nc4cccc(F)c4)C[C@H]2N3)cc1 (stereo not given in full)	IDE exosite FP -6.41
CN(C)CC(=O)N1[C@H](C#N)[C@H](c2ccc(-c3ccccc3F)cc2)[C@@H]1CO	none
N#C[C@H]1[C@H](c2ccc(C#CC3CC3)cc2)[C@@H](CO)N1S(=O)(=O)c1ccccc1	none
CCNC(=O)C[C@H]1CC[C@@H]2[C@H](COC[C@H](O)CN2C(=O)c2ccccn2)O1	none
CO[C@@H]1CN(C)C(=O)c2cc(NS(=O)(=O)c3ccc(C)cc3)ccc2OC[C@@H](C)N(Cc2ccccn2)C[C@H]1C	none
N#Cc1cccc(-c2ccc3c(c2)[C@@H]2[C@@H](CCN2Cc2ccc4c(c2)OCO4)[C@@H](CO)N3)c1	none
Cc1noc(C)c1S(=O)(=O)N(C)C[C@@H]1OCc2ccccc2-c2ccccc2C(=O)N([C@H](C)CO)C[C@H]1C	none
O=C(NC1CCCC1)N1CC(=O)N2[C@H](CO)[C@H](c3ccc(-c4cccnc4)cc3)[C@H]2C1	none
CCCNC(=O)N1CC(=O)N2[C@H](CO)[C@@H](c3ccc(-c4cccc(C)c4)cc3)[C@@H]2C1	IDE exosite FP -22
CC(C)[C@@H]1C(=O)N[C@@H](c2cccc(Cl)c2)CC=CC[C@H](C)Oc2ccccc2C(=O)N1C (mixture of isomers)	none
CCCC(=O)N1CCC2(CC1)CN(Cc1ccc(Cl)cc1)[C@@H](CO)c1[nH]c3cc(OC)ccc3c12	none
OC[C@H]1[C@H](c2ccc(-c3ccc(F)cc3)cc2)[C@H]2CN(CCC(F)(F)F)CCCCN21	none
N#C[C@H]1[C@@H](c2ccccc2/C=C/c2ccccc2)[C@@H](CO)N1C(=O)Nc1ccccc1	none
O=C(C1CC1)N1C[C@@H]2[C@H](c3ccccc31)[C@H](CO)N2C(=O)c1ccccc1	none
C(=C\c1ccc(C2[C@@H]3CN(Cc4cccnc4)C[C@H]2N3)cc1)/c1ccccc1 (stereo not given in full)	IDE exosite FP -4.8!
N#C[C@@H]1N[C@@H](CO)[C@@H]1c1ccc(-c2ccccc2F)cc1	none
O=C(Cc1ccccn1)N1CC(=O)N2[C@H](CO)[C@H](c3ccc(-c4ccccc4)cc3)[C@@H]2C1	IDE exosite FP -3.7
CCS(=O)(=O)N1CC2(CN(Cc3ccccc3F)[C@@H](CO)c3[nH]c4cc(OC)ccc4c32)C1	none
CC(C)NC(=O)N1CCCCN2[C@H](CO)[C@@H](c3ccc(C#Cc4ccccc4F)cc3)[C@@H]2C1	none
O=C(NCC[C@H]1CC[C@H](NS(=O)(=O)c2ccc(F)cc2)[C@H](CO)O1)c1ccc2c(c1)OCO2	none
CC(C)NC(=O)N1CCCCN2[C@H](CO)[C@H](c3ccc(C#C[C@@H](C)O)cc3)[C@@H]2C1	none
O=C(NC[C@H]1N[C@@H](CO)[C@H]1c1ccc(-c2ccccc2)cc1)c1ccccc1F	none
COCC(=O)N1[C@H](CO)[C@H](c2ccc(-c3cccnc3)cc2)[C@@H]1C#N	none
Cc1cccc(-c2ccc([C@@H]3[C@@H](CO)N4CCCCN(Cc5ccncc5)C[C@H]34)cc2)c1	IDE exosite FP -5
Cc1cccc(-c2ccc([C@H]3[C@@H](CO)N4C(=O)CN(C(=O)c5cccnc5)C[C@@H]34)cc2)c1	IDE exosite FP -8.6
COc1ccc(S(=O)(=O)Nc2ccc3c(c2)C(=O)N([C@H](C)CO)C[C@H](C)[C@@H](CN(C)Cc2ccc(C(F)(F)F)cc2)OCCCC[C@@H](C)O3)cc1	none
COc1ccc(NC(=O)N2CCCCN3[C@H](C2)[C@@H](c2ccc(-c4ccccc4F)cc2)[C@@H]3CO)cc1	none
C/C=C/c1ccc([C@H]2[C@H]3CN(C(=O)c4cnccn4)CC(=O)N3[C@H]2CO)cc1	none
CCCNC(=O)N1CC(=O)N2[C@@H](CO)[C@@H](c3ccc(C#CCC4CCCC4)cc3)[C@@H]2C1	none
CN(C)CC#Cc1ccc([C@@H]2[C@@H](CO)N3CCCCN(C(=O)c4ccc5c(c4)OCO5)C[C@H]23)cc1	none
CCC(=O)N1CC(=O)N2[C@H](C1)[C@@H](c1ccc(C#Cc3cccc(OC)c3)cc1)[C@@H]2CO	IDE exosite FP -6.54
O=C(C1CCOCC1)N1CC[C@@H]2[C@@H](CO)Nc3ccc(-c4cccc(F)c4)cc3[C@@H]21	none
COc1cccc(NC(=O)Nc2ccc3c(c2)C(=O)N(C)C[C@@H](OC)[C@H](C)CN[C@H](C)CO3)c1	none
O=C(Nc1ccccc1F)N1CC(=O)N2[C@@H](CO)[C@H](c3ccc(-c4cccnc4)cc3)[C@@H]2C1	none
CC(C)C#Cc1ccc([C@H]2[C@@H](CO)N3C(=O)CN(C(=O)NC4CCCC4)C[C@H]23)cc1	none
O=C(NC1CCCCC1)N1CC2(C1)[C@H](c1ccccc1)[C@H](CO)N2S(=O)(=O)Cc1ccccc1	none
C/C=C/c1ccc2c(c1)[C@H]1[C@H](CCN1C(=O)C1CCCC1)[C@@H](CO)N2	none
C[C@H](O)C#Cc1ccc([C@@H]2[C@H](CO)N3CCCCN(C(=O)c4ccc(F)cc4)C[C@@H]23)cc1	none
COc1ccccc1-c1ccc([C@H]2[C@H](CO)N[C@@H]2C#N)cc1	IDE exosite FP -4.23
N#C[C@@H]1[C@@H](c2ccc(-c3ccc(F)cc3)cc2)[C@H](CO)N1C(=O)Cc1ccccc1	none
CN(C)C(=O)c1ccc(-c2ccc(C3[C@@H]4CN(S(=O)(=O)c5ccccc5F)C[C@H]3N4)cc2)cc1 (stereo not given in full)	none
C[C@@H]1CCCCO[C@@H](CN(C)C(=O)c2ccncc2)[C@@H](C)CN([C@H](C)CO)C(=O)c2cc(NC(=O)CCC(F)(F)F)ccc2O1	none
CC(=O)N1CC(=O)N2[C@H](CO)[C@@H](c3ccc(C#CC(C)C)cc3)[C@@H]2C1	none
COc1ccccc1CNC(=O)C[C@H]1CC[C@@H]2[C@H](COc3ccc(NC(C)=O)cc3C(=O)N2C)O1	none
C/C=C/c1ccc([C@@H]2[C@@H](C#N)N(C(=O)c3cccnc3)[C@@H]2CO)cc1	none
C/C=C/c1ccc([C@H]2[C@H](CO)N3C(=O)CN(C(=O)Cc4cccnc4)C[C@@H]23)cc1	none
CN1C(=O)c2cc(NS(=O)(=O)c3ccccc3F)ccc2OC[C@@H]2O[C@@H](CC(=O)NC3Cc4ccccc4C3)CC[C@H]21	none
COc1ccccc1NC(=O)N1CCCCN2[C@H](C1)[C@H](c1ccc(-c3cccc(C)c3)cc1)[C@@H]2CO	none
O=C(Nc1ccc(F)cc1)N1CC(=O)N2[C@H](CO)[C@@H](c3ccc(-c4cccc(F)c4)cc3)[C@@H]2C1	none
OC[C@@H]1[C@H](c2ccc(-c3ccccc3)cc2)[C@@H]2CN(Cc3ccccn3)CCCCN12	IDE exosite FP -3

Bioassay records as filed in PubChem BioAssay.
